Test results reported in PubChem BioAssay (NCATS).
Inconclusive results are not listed. The source made the active and inactive calls. Calls follow the shape of the dose curve; as a rule, active = well fitted inhibition curve with a large enough effect; inconclusive = small, poorly fitted or top-dose-only effect; inactive = flat fitted curve, though single readings scatter.

Test system: CP266
Experiment: qHTS profiling for inhibitors of Plasmodium falciparum proliferation (AID 504749); also: nearly all actives have a fitted effect of over 60% in size;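 as to activity, negative = inhibition: 0% = DMSO vehicle and full inhibition = artemisinin control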
Conditions: P. falciparum in erythrocytes, SYBR Green DNA, 72 h; series mostly up to 28.7 µM; activity, negative = inhibition: at the top concentration
In short: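 Quantitative HTS: compounds pinned into medium, infected erythrocytes added (0.3% parasitemia, 2.5% hematocrit), 72 h culture at 37 C under 5% CO2. Saponin/Triton lysis with SYBR Green I, overnight RT, then fluorescence read.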
Potency is read from the fitted curve at half-maximal effect.

activity, negative = inhibition, inactive:
CCCCCCCCCCCCCCCC(=O)OC[C@H](O)[C@H]1OC[C@@H](O)[C@@H]1O -1.22%, C[C@H]1OC(OC2C(O)[C@@H](O)C(OC3C(O)[C@@H](O)C(O)O[C@@H]3CO)O[C@@H]2CO)[C@H](O)C(O)C1N[C@H]1C=C(CO)[C@@H](O)[C@H](O)C1O (stereo not given in full) -0.338%, CCN(CC)CC(=O)Nc1c(C)cc(C)cc1C -9.36%, CC(=O)N[C@H]1[C@H](O[C@@H]2c3ccc(c(Cl)c3)Oc3cc4cc(c3O[C@@H]3O[C@H](CO)[C@@H](O)[C@H](O)C3C)Oc3ccc(cc3Cl)C[C@H]3NC(=O)[C@@H](N)c5ccc(O)c(c5)Oc5cc(O)cc(c5)[C@H](NC3=O)C(=O)N[C@H]4C(=O)N[C@H]3C(=O)N[C@@H]2C(=O)N[C@@H](C(=O)O)c2cc(O)cc(O[C@H]4O[C@H](CO)[C@@H](O)C(O)[C@@H]4O)c2-c2cc3ccc2O)O[C@H](CO)[C@@H](O)[C@@H]1O (stereo not given in full) 0.154% [at 12.8 µM], NC(=O)c1ncn(C2OC(CO)C(O)C2O)c1N (stereo not given) -1.64%, CC1(Cn2ccnn2)[C@H](C(=O)O)N2C(=O)C[C@H]2S1(=O)=O (stereo not given in full) 15.3%, CN(C)CC/C=C1\c2ccccc2COc2ccc(CC(=O)O)cc21 12.3%, CCCC(=O)O[C@]1(C(=O)COC(C)=O)CC[C@H]2C3C[C@H](F)C4=CC(=O)C=CC4(C)[C@@]3(F)[C@@H](O)CC21C (stereo not given in full) -0.0154%

Potency, active:
CCCCC(=O)OCC(=O)[C@]1(O)Cc2c(O)c3c(c(O)c2[C@H](OC2CC(NC(=O)C(F)(F)F)C(O)C(C)O2)C1)C(=O)c1c(OC)cccc1C3=O (stereo not given in full) 1690 nM, C[C@H]1[C@@H](OC(=O)CCC(=O)O)OC2OC3(C)CC[C@H]4[C@H](C)CC[C@@H]1[C@@]24OO3 (stereo not given in full) 23.9 nM
